Screens deposited in PubChem BioAssay by National Center for Advancing Translational Sciences (NCATS).
FBPA Giardia inh: qHTS Assay for Inhibitors of Fructose-1,6-bisphosphate Aldolase from Giardia Lamblia; Potency, µM (doses to about 59.6 µM), for inactives: top-dose activity, negative = inhibition, most hits filed as inhibitors; AID 2451, 2010; purified Giardia FBPA; A8B2U2; hit rate 0.71% among 290,000; note: potency is the fitted concentration of half-maximal effect; nearly all actives have a fitted effect of over 55% in size
Target sequence (A8B2U2 whole entry, looked up): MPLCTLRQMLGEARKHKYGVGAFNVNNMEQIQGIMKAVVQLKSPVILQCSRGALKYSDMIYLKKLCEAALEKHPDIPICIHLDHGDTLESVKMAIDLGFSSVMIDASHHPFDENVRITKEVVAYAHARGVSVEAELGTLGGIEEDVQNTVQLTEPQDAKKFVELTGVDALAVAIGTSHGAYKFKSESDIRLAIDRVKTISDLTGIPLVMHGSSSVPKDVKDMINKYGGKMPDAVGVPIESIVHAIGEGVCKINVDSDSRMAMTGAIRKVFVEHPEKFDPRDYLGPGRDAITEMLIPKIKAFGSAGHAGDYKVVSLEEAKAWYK
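Giardia FBPA (40 nM reagent) was preincubated 10 min at RT with compound (up to 57.5 uM final), then substrate plus GAPDH/TPI/NAD/arsenate coupling system with diaphorase/resazurin was added; resorufin fluorescence (525/598 nm) was read after 20 min.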
Sm TGR block: qHTS Assay for the Inhibitors of Schistosoma Mansoni Peroxiredoxins; purified TGR, DTNB reduction, TNB absorbance 405 nm; AID 485364, 2010; hit rate 3% among 360,000; Potency, µM (doses to about 114 µM), for the others: top-dose activity change, negative = inhibition, usual class: inhibitors; Schistosoma mansoni thioredoxin glutathione reductase (TGR), Q962Y6; note: potency is the fitted concentration of half-maximal effect; nearly all actives have a fitted effect of over 60% in size
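First, TGR (20 nM dispensed) and NADPH were mixed with compound. Second, a 15 min room-temperature incubation followed. Third, further NADPH and then DTNB were added to start the reaction. Finally, TNB absorbance was monitored kinetically.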
Pf growth 96h: Primary qHTS for delayed death inhibitors of the malarial parasite plastid, 96 hour incubation; Potency, µM (titrated, usually from 28.7 µM), for the others: at the top dose activity change, negative = inhibition, most hits filed as inhibitors; P. falciparum luciferase reporter growth, 96 h; hit rate 6.9% among 320,000; AID 504834, 2011; note: potency is the fitted concentration of half-maximal effect
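P. falciparum expressing integrated firefly luciferase, in erythrocytes at 2% hematocrit, 0.05% parasitemia, incubated with compounds 96 h at 37 C, 5% CO2. Growth inhibition read as loss of luminescence; two-generation exposure targets delayed-death apicoplast inhibitors.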
Pf growth 48h: Primary qHTS for delayed death inhibitors of the malarial parasite plastid, 48 hour incubation | hit rate 5.9% among 310,000 | P. falciparum luciferase growth in erythrocytes, 48 h | Potency, µM (series often up to 28.7 µM), for the others: top-dose activity change, negative = inhibition, most hits filed as inhibitors; note: potency is the fitted concentration of half-maximal effect
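Read-out is firefly luciferase luminescence from an integrated reporter in P. falciparum, so falling signal marks reduced parasite growth. Infected erythrocytes were at 2% hematocrit and 0.1% parasitemia (final) in Albumax-supplemented RPMI 1640.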
HCMV inh: qHTS Assay for inhibitors of the human cytomegalovirus (HCMV); HFF cells, HCMV-luciferase reporter, 72 h; hits give low values; activity change, negative = inhibition, % at 57.5 µM; hit rate 4.5% among 410,000; AID 1259415, 2018; in the data active = activity change below about -60%; inconclusive = no clear call, values can overlap the other calls; inactive = above about -39%
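Two compound doses tested in HFFs infected with HCMV-luciferase, MOI 1 PFU/cell, 72 h at 37C. Lysate luminescence read with OneGlo; data normalized against buffer-only and 10uM Salinomycin inhibitor controls.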
* hit, by the source's call; ? = inconclusive; . = no result shown; ! = a repeat was not active; [ ] = dose if it differs, or a comment. Sampled rows, rich in hits. Any-hit rate of the full collection: about 14%. Unless noted, calls come from the whole dose curve; as a rule, active = well fitted curve in the direction sought with a large enough effect; inconclusive = small, poorly fitted or top-dose-only effect, or another doubt; inactive = no such curve, though single readings can be large; an effect the other way counts as inactive or inconclusive. % is set by controls: 0 for no effect and ±100 for the full control effect.

SMILES	FBPA Giardia inh	Sm TGR block	Pf growth 96h	Pf growth 48h	HCMV inh
CCOC(=O)c1c(-c2ccc(F)cc2)csc1NC(=O)CCN1CCOCC1	?	0%	?	?	36
COc1ccc(CNC(=O)CCc2c(C)c3ccc(OC)c(C)c3oc2=O)cc1OC	.	6%	.	.	-16
Cc1n[nH]c(=O)c2c(NC(=O)CSc3nc4ccccc4c(=O)n3C(C)C)oc(C)c12	.	-6%	2%	-15%	14
Cc1ccc(NC(=S)NC(C)CCc2ccccc2)cc1C (stereo not given)	5%	5%	?	?	-71*
Cc1cc(O)c2c3c(c(=O)oc2c1)CCC(C)C3 (stereo not given)	13%	0%	?	?	?
ClCc1ncc(-c2ccc(Cl)cc2)o1	0%	25µM*	-14%	-4%	?
O=C(/C=C/c1c[nH]c2ccccc12)c1cccc2ccccc12	-28%	-25%	9.3µM*	4%	-10
COc1ccc(C(=O)Nc2nc3n(n2)C(c2ccccc2)C=C(c2ccccc2)N3)cc1 (stereo not given)	.	3.2µM*	.	.	-13
O=C(CCN1Cc2ccccc2C1)c1ccc2c(c1)OCCO2	-6%	0.89µM*	.	?	-4
Cc1ccc(NC(=O)COc2coc(CN3CCN(c4ccccc4)CC3)cc2=O)cc1	.	-1%	4.7µM*	?	-5
O=C(c1cc(COc2c(F)cccc2F)on1)N1CCC(c2ccccc2Cl)C1 (stereo not given)	7%	-19%	20%	-19%	72
Cc1ccc(C2CC(=O)Oc3cc4c(cc32)OCO4)cc1 (stereo not given)	50µM*	.	.	.	.
COc1cc(O)c(C(=O)O)c(-c2cc(O)c(O)cc2C)c1	16%	0.16µM*	?	36%	-6
Cc1ccc(Cn2c(SCCN3CCCCC3)nc3c2c(=O)n(C)c(=O)n3C)cc1	-6%	0%	?	-17%	-100*
COc1cc(C2C(C#N)=C(N)OC3=C2C(=O)CCC3)cc(OC)c1OC(=O)N1CCOCC1 (stereo not given)	-7%	-1%	4.7µM*	-23%	-16
COc1ccc(Cl)cc1Nc1cc(C)nc2ccccc12	.	.	.	.	-87*
Cc1cc(C)c(CN2CCN(C(=O)Cn3cnc4c(OCc5ccccc5)ncnc43)CC2)c(C)c1	.	.	.	.	-64*
CCc1nc2ccccc2nc1N1CCN(S(=O)(=O)c2ccc(Cl)cc2)CC1	-1%	13%	-22%	?	0
CCc1cc(=O)oc2c(C)c(O)c(CN3CCCCC3)cc12	0%	-3%	.	?	39
c1ccc2c(N3CCOCC3)nc(-c3ccoc3)nc2c1	2%	.	.	.	.
Cc1ccc(-c2csc3nc4ccc(C(=O)NCCO)cc4c(=O)n23)cc1	-1%	5%	-19%	-20%	-90*
COc1cc(C(=O)Nc2ccc(S(=O)(=O)N3CCCCC3C)cc2)cc(OC)c1OC (stereo not given)	-1%	-7%	?	8.3µM*	?
CC12CCC(C(=O)N(c3ccccc3Cl)C1=O)C2(C)C (stereo not given)	-2%	-14%	58%	-4%	-38
Cc1ccc(C(=O)NCC(=O)NCCCc2ccccc2)cc1	1%	59%	4%	5%	38
Cn1c(=O)c2c(nc(NCc3ccccc3)n2Cc2ccccc2)n(C)c1=O	.	-2%	.	.	-6
SMILES	FBPA Giardia inh	Sm TGR block	Pf growth 96h	Pf growth 48h	HCMV inh
CCOC(=O)C1=C(C)N(C)C(C)=C(C(=O)OCC)C1c1cccnc1	16%	-11%	?	?	7
O=[N+]([O-])c1ccc(O)c(C=Nc2ccc3oc(Cc4ccc(Cl)cc4)nc3c2)c1	?	50µM*	38%	?	.
CCCCN(C(=O)CC1CCCC1)c1c(N)n(CC(C)C)c(=O)[nH]c1=O	.	-2%	60%	9%	4
O=C(O)c1ccc(Cl)c(NC(=S)NC(=O)c2ccccc2[N+](=O)[O-])c1	15%	3%	0%	32%	9
O=C(NCc1cccs1)C(=O)NCC1OCCCN1S(=O)(=O)c1cc(F)ccc1F (stereo not given)	.	1%	-10%	?	20
NC(=O)c1cc(NC(=O)CCNS(=O)(=O)c2cccc(C(F)(F)F)c2)cc(C(N)=O)c1	0%	-4%	47%	9%	-13
CCN1CCN(c2c(/C=C3\SC(=S)N(Cc4ccco4)C3=O)c(C)c(C#N)c(=O)n2C)CC1	?	2%	?	2.3µM*	-73*
Cc1ccccc1NC(=O)/C=C/c1ccc([N+](=O)[O-])s1	0%	?	12µM*	7.4µM*	.
CC12CCC(C(=O)N(CCCCN3CCN(c4ccccn4)CC3)C1=O)C2(C)C (stereo not given)	10%	-8%	9.3µM*	?	-28
Cc1cc(OCCN2CC2)c2ccccc2n1	1%	-14%	10µM*	13µM*	.
Cc1ccc(CN2CCC(CNC(=O)c3cc4ccc5cccnc5c4[nH]3)CC2)cc1	.	15%	.	.	-106*
Cc1ccc(NC(=S)/N=C(\N)Nc2nc(C)c3cc(C)c(C)cc3n2)cc1C	3%	.	10µM*	?	-21
Cc1nn(C)c(C)c1/C=C/C(=O)c1ccc(Cl)cc1Cl	-5%	-1%	-7%	?	-81*
Cc1nn(Cc2ccccc2)c2c1C(c1cccnc1)C(C#N)=C(N)O2 (stereo not given)	-23%	-1%	25%	.	-25
COc1ccc(C(=O)N2CCN(CC(=O)N3CCOCC3)CC2)cc1	-7%	-16%	4.7µM*!	18%	-6
O=[N+]([O-])c1ccc(Sc2ncc3ccccn23)nc1	-1%	45µM*	9.3µM*	?	-65*
CCC1(CC)NC(=O)N(CC(=O)Nc2sc3c(c2C(N)=O)CCC3)C1=O	-5%	45µM*	-16%	-26%	-13
C=CCc1ccc(OCc2ccc(C(=O)Nc3ccc(NC(C)=O)cc3)o2)c(OC)c1	3%	45µM*!	?	-11%[0.00184 µM]	29
O=C(/C=C/c1ccccc1)Nc1cc(NC(=O)/C=C/c2ccccc2)cc(C(=O)O)c1	12%	40µM*	-4%	61%	20
OC(CNCc1ccccc1F)(c1ccc(F)cc1)c1ccc(F)cc1	2%	.	?	?	13
Cc1cc2nc(-c3cccc(NC(=O)CSc4ccc(Cl)cc4)c3)oc2cc1C	.	2%	.	.	53
Cc1cc(C)cc(NCCC#N)c1	4%	-3%	61%	38%	23
CCOC(=O)Cc1csc(NC(=O)Cn2cnc3c2c(=O)n(C)c(=O)n3C)n1	2%	-9%	54%	30%	15
N#CCCN/N=C(\Cc1nc2ccccc2[nH]1)c1ccccc1	-24%	7%	?	.	51
CC(=O)Nc1ccc(C(=O)Nc2cccc(S(=O)(=O)N(C)c3ccccc3)c2)cc1	.	9%	?	9.3µM*	0
CCOc1ccc(Cc2nnc(SCC(=O)c3ccc(OC)cc3)o2)cc1	1%	-1%	12µM*	-16%	1
CSc1nc(NCc2ccco2)c2ccccc2n1	-1%	8%	-32%	.	?
